Results from PubChem BioAssay AID1985 (Southern Research Specialized Biocontainment Screening …, 2009).
About 1,000 (43%) of roughly 2,300 compounds were called active. The set was probably picked from earlier hits. This is one part of the list. Measured potencies and affinities stand elsewhere. Unmarked numbers belong to inactive results. The rule behind the calls is not given here.

test: modified counter assay using GFP fluorescence, PhoP regulon inhibitor project, dose response (AID 1985); settings: S. Typhi, 4 h; series mostly up to 150 µM; inhibition: at the top concentration

| Compound | inhibition |
| --- | --- |
| CCOc1cc(S(=O)(=O)N2CCN(CC)CC2)ccc1Cl | -5.49% |
| Cc1cc(C)n2nc(SCn3nnc4ccccc4c3=O)nc2n1 | 11.8% |
| Cc1ccc2cc(CN(Cc3ccc(F)cc3)Cc3nnnn3C3CCCC3)c(=O)[nH]c2c1 | -28% |
| CCCCCCCCC1=NCCc2c1[nH]c1ccccc21 | -11% |
| CN(C)CCSc1nnc2[nH]c3ccccc3c2n1 | -3.67% |
| COc1ccc(-n2ncc3c(NCc4ccccn4)ncnc32)cc1 | -9.74% |
| CCCCCCNC1=NCCS1 | 31.9% |
| CC1=C([N+](=O)[O-])C(c2cccc(Br)c2)C2=C(N1)c1ccccc1C2=O (stereo not given) | 20.7% |
| O=C(O)C1Cc2ccccc2CN1S(=O)(=O)c1ccc2ccccc2c1 (stereo not given) | -7.48% |
| CC(=O)c1c(C)[nH]c(C(=O)CSc2nnc(-c3ccc(Cl)cc3)n2CC2CCCO2)c1C (stereo not given) | 0.08% |
| O=C(CSc1nc2ncc(Cl)cc2[nH]1)NCC(=O)Nc1ccc(F)c(F)c1F | 4.94% |
| CC1(C)CC(N2CCN(c3ccccc3)CC2)=CC(=[N+]2CCCC2)C1 | 8.5% |
| CCCCCCC(=O)N(O)C1CC(=O)N(Cc2ccccc2)C1=O (stereo not given) | 6.46% |
| Cc1ccc(OCC(O)Cn2c(N)nc3c2c(=O)n(C)c(=O)n3C)cc1 (stereo not given) | -6.08% |
| C=CCn1c(C)c(C(C)=O)c(N2CCCC2)nc1=S | 15.9% |
| CCOC(=O)C1=C(C(C)=O)C(c2cccnc2)C(C#N)=C(N)O1 (stereo not given) | 3.6% |
| COc1ccc(CN2CCSCC2)cc1C | 17.3% |
| Cc1ccc(NC(=O)CN(C)C(=O)Cn2ccsc2=N)cc1 | 9.59% |
| CC(C)NC(=O)c1cc(-c2ccc(Br)cc2)on1 | 2.62% |
| Cc1ccccc1-c1ncc(CN2CCN(C3CCCC3)C(CCO)C2)cn1 (stereo not given) | 9.03% |
| Nc1nc2n(n1)C(c1ccco1)CC(c1ccc(Cl)c(Cl)c1)N2 (stereo not given) | -11.5% |
| CCN(CC)CCNC(=O)c1cccc(NC(=O)C(=O)c2cc(Br)ccc2NC(C)=O)c1 | 15% |

| Compound | inhibition |
| --- | --- |
| O=C(NC(=C(Cl)Cl)S(=O)(=O)c1ccc(Cl)cc1)c1ccccc1 | -3.98% |
| CC(=O)Nc1cc(-c2ccc(Cl)cc2)[nH]n1 | -11.4% |
| COc1ccc(NS(=O)(=O)c2cccc(NC(=O)c3ccccn3)c2)cc1 | 1.48% |
| CCCCCCCCCCCCC/C=C/[C@@H](O)[C@@H](N)CO | 21.2% |
| COc1ccc(OC)c(S(=O)(=O)N2CCC(C(=O)NCCc3ccc(OC)c(OC)c3)CC2)c1 | -3.61% |
| Cc1nnc(SCc2cnc(-c3ccc(C(C)C)cc3)s2)n1C | 34.8% |
| O=C(C[n+]1cc(-c2ccccc2)n2c1CCC2)c1cccs1 | 18.7% |
| Cc1ccc(-n2c(Cc3noc4ccccc34)n[nH]c2=S)cc1 | 2.98% |
| CCc1nnc(NS(=O)(=O)c2ccc(NC(=S)NC(=O)/C=C/c3ccc([N+](=O)[O-])cc3)cc2)s1 | -7.82% |
| CCN(CC)CCCNC(=O)c1c(O)c2c([nH]c1=O)CCCC2 | 6.8% |
| CCSc1nc(C)cc(C)c1S(=O)(=O)c1ccccc1C | -0.26% |
| Nc1cccc2c(=O)c3ccccc3[nH]c12 | 16.4% |
| O=c1ccn(CCc2c[nH]c3ccccc23)c2c1CCCC2 | -12.7% |
| Cc1[nH]c2ccccc2c1/C=C/c1nc2ccccc2c(=O)[nH]1 | 15.8% |
| Cc1ccc2[nH]c(C(=O)O)c(NC(=O)CN3CCN(c4cccc(C)c4C)CC3)c2c1 | 36.2% |
| CC1CCC[C@H](O)CCCCCc2cc(O)cc(O)c2C(=O)O1 (stereo not given in full) | -28.5% |
| O=C(O)c1ccc(S(=O)(=O)NC2CC2)cc1 | 25% |
| c1cc2c(cc1C1CCCCC1)c1c3n2CCN=C3CCC1 | -16.8% |
| CC1(C)CC(=O)C(C=NCC2CCN(C(=O)Cc3ccccc3)CC2)=C(O)C1 | 6.03% |
| CC(C)(C)c1nc(SCC(=O)NCc2ccco2)c2ccccc2n1 | -7.41% |
| O=C(CSc1nc2c(c(=O)n1-c1ccc(F)cc1)SCC2)NCc1ccco1 | -0.95% |
| COc1ccccc1Nc1nc(NCc2ccco2)c2ccccc2n1 | 21.9% |

| Compound | inhibition |
| --- | --- |
| O=C(CSc1ncc(-c2ccc(F)cc2)[nH]1)NCc1ccco1 | -32.3% |
| c1ccc(CN2CCN(c3nc(NCc4ccco4)c4ccccc4n3)CC2)cc1 | 20.6% |
| CC1CCCN(C(=O)Cn2c(=O)oc3cc(S(=O)(=O)N4CCCCC4)ccc32)C1 (stereo not given) | -3.65% |
| COc1ccc(CSCCN)cc1Cl | 5.75% |
| CCCOc1ccc(C2=CSC3=NCCN23)cc1Cl | 10.9% |
| c1ccn(-c2ccc(-c3ccn[nH]3)cc2)c1 | 2.06% |
| O=C(NCc1ccco1)c1ccc2c(c1)N(Cc1ccccc1)CCS2 | -17.1% |
| O=C1N/C(=C/c2ccc(N3CCOCC3)cc2)C(=O)N1Cc1ccc(F)cc1 | -4.52% |
| CCOC(=O)c1c(CSC(=N)N)n(C)c2cc(Br)c(OC(C)=O)cc12 | -19% |
| CCOC(=O)Cc1[nH]nc2c1C(c1ccoc1)C(C#N)=C(N)O2 (stereo not given) | 24.6% |
| NC1=NC[C@H](Cc2ccc(O)cc2)N1CCc1cccc2ccccc12 | -33.5% |
| COc1ccc(C(=O)Oc2cc(C(=S)N3CCOCC3)ccc2OC)cc1 | -4.19% |
| COc1cc2c(cc1OC)CN(C(=O)CCCN1C(=O)c3ccccc3C1=O)CC2 | 11% |
| CC(C)(C)n1nc2c(c1NC(=O)c1ccccc1)CS(=O)(=O)C2 | -6.62% |
| Cc1ccc(C)c(OCC(=O)Nc2cccc(C(=O)O)c2)c1C | 26.7% |
| Cc1cc(C)c[n+](CC(=O)c2ccc(NC(=O)c3ccccc3)cc2)c1 | 15% |
| Cc1c(-c2ccccc2)[n+](=O)c2c(n1[O-])CCCC2 | 7.37% |
| Cn1c(CCN2CCN(c3ccccn3)CC2)nc2cc(NC(=O)COc3ccccc3)ccc21 | 16.1% |
| O=c1c2ccccc2nc2n1CCc1c-2[nH]c2ccccc12 | -12.2% |
| COc1cc(/C=C(/C#N)C(=O)Nc2ccccc2)c(Br)cc1OCc1ccc(C(=O)O)cc1 | -2.34% |
| CCC(=O)N1CCc2cc(S(=O)(=O)NCCCN3CCN(Cc4ccccc4)CC3)ccc21 | -4.18% |
| CCNC(=S)Nc1cc(-c2ccc(Cl)cc2)[nH]n1 | -1.85% |

| Compound | inhibition |
| --- | --- |
| CCn1nnnc1SCC(=O)c1cc(Cl)ccc1OC | 4.28% |
| CC1CCC(C(C)C)C(OC(=O)C[n+]2cc(-c3ccc(Cl)cc3)n3c2CCC3)C1 (stereo not given) | 35.1% |
| CC1CCC(C(C)C)C(OC(=O)Cn2c(-c3ccc(Br)cc3)[n+](C)c3ccccc32)C1 (stereo not given) | -18.7% |
| COc1ccc(OC)c(C(=O)c2ccc(C(=O)O)cc2)c1 | 13.8% |
| COC(=O)c1cn(C(=O)c2ccco2)c2ccccc12 | -16% |
| COc1ccc(N(C(=O)c2cccnc2)S(=O)(=O)c2cccc([N+](=O)[O-])c2)cc1 | -6.79% |
| Cc1ccc(NC2=C(Cl)C(=O)OC2OC(=O)c2ccco2)c(C)c1 (stereo not given) | 1.58% |
| COC(=O)c1ccc(OC(=O)c2cccnc2)cc1 | 14% |
| CCN(C1CCCCC1)S(=O)(=O)c1ccc(OC)c(C)c1 | 10.8% |
| CSC1=NC2(C)CCCCC2C12C=CC(=O)C=C2 (stereo not given) | -12.5% |
| COc1ccc(C(=O)CSc2nnc(-c3cnccn3)n2Cc2ccco2)cc1 | -8.62% |
| Cc1cc(NC(=O)CSc2nnc(-c3cccnc3)n2N)no1 | 16.5% |
| Cc1cc(C)c(CSc2ncnc3nc[nH]c23)c(C)c1 | -13.6% |
| N#CC(C(=O)C12CC3CC(CC(C3)C1)C2)c1nc2ccccc2[nH]1 (stereo not given) | -23.9% |
| Cc1nn(-c2nc3ccccc3[nH]2)c(N)c1-c1ccccc1 | 5.82% |
| c1ccc(N2CCN(c3nc4ccccc4[nH]3)CC2)nc1 | 23.3% [at 75 µM] |
| CC(=O)c1ccc(NC(=S)NC(NC(=O)c2ccco2)C(Cl)(Cl)Cl)cc1 (stereo not given) | 26.9% |
| O=C(Nc1ccc2c(c1)nc1n2CCN(Cc2ccccc2)C1)c1cccs1 | -10.1% |
| Cn1cnc2cc(NC(=O)c3cccs3)ccc21 | 25.2% |
| Cc1nc2ccc(NC(=O)c3cccc(C(F)(F)F)c3)cc2o1 | -0.54% |
| COc1ccc(NC(=O)Cn2c(=O)oc3cc(S(=O)(=O)N4CCCC4)ccc32)c(OC)c1 | -6.13% |
| COc1cc(CNC(=O)CCC(=O)N2C[C@H]3C[C@H](C2)c2cccc(=O)n2C3)cc(OC)c1OC | -15.7% |

| Compound | inhibition |
| --- | --- |
| Cc1ccc(/C=N/NC(=O)CSc2nc3ccccc3n2C)s1 | 7.39% |
| CC(C)c1ccc(NC(=O)CSc2nnc(-c3ccccn3)n2C)cc1 | 1.9% |
| COc1ccccc1C(=O)NNC1=C(C(=O)C(F)(F)F)CCC1 | 22% |
| COc1nc(N(C#N)CC(N)=O)nc(N2CCCC2)n1 | -14.6% |
| CC1CCN(CC(CS(=O)(=O)c2ccc([N+](=O)[O-])cc2)N2CCC(C)CC2)CC1 (stereo not given) | -27.2% |
| O=c1c2cnn(-c3ccccc3)c2ncn1CCc1ccccc1 | 16.9% |
| COc1cccc(-c2nc(CS(=O)CC(=O)NCCCOC(C)C)c(C)o2)c1 (stereo not given) | -17.2% |
| Cc1ccsc1/C=N/NC(=O)c1ccncc1 | 3.21% |
| O=C(N/N=C/c1ccc(N2CCCC2)c([N+](=O)[O-])c1)c1cccnc1 | 19.8% |
| Cc1cc(C)n(-c2nc3ccccc3nc2N2CCN(C(=O)c3ccc(F)cc3)CC2)n1 | -26.8% |
| CSc1nnc(-c2cccc(NC(=S)NN)c2)o1 | -45.2% |
| Cc1cccc(-n2ccnc2CN2CCN(C3CCCC3)C(CCO)C2)c1 (stereo not given) | 5.03% |
| C[N+](C)(CCCCCC[N+](C)(C)CCCN1C(=O)c2cccc3cccc(c23)C1=O)CCCN1C(=O)c2cccc3cccc(c23)C1=O | 15.2% |
| O=C(c1ccccc1F)N1C(=O)c2cccc3cccc1c23 | 1.1% |
| Cc1ccc(/C=N/n2c(C)nc3ccccc3c2=O)s1 | -5.95% |
| Cc1ccc(-c2[nH]ncc2/C=N/n2c(C)nc3ccccc3c2=O)cc1 | 24.4% |
| CCc1ccccc1NC(=O)c1onc(C)c1Cl | -34.5% |
| Cc1onc(-c2ccccc2Cl)c1C(=O)NNC(=O)C1CCN(Cc2ccccc2)CC1 | -13.4% |
| CCCN(CCC)CCNC(=O)C1CCN(Cc2nc(-c3ccc(Cl)cc3)oc2C)CC1 | 29.4% |
| O=C(/C=C/c1ccccc1)OCc1cnc(Cl)s1 | -4.85% |
| O=C(/C=C/c1ccccc1)NC(=S)N1CCSCC1 | -10.6% |
| COC(=O)c1cc2nc(-c3ccccc3)cc(C)n2n1 | 14.7% |
